From PubChem BioAssay (Tox21)
Inconclusive results are not listed. Calls of active or inactive are those of the source. The call rests on the fitted dose curve; in most records, active means well fitted activation curve with a large enough effect in the signal ratio in the repeat runs (not every such curve was filed as active); inconclusive means weak or mixed curves; inactive means flat fitted curve, though single readings scatter; the % refers to the signal ratio.

assay: qHTS assay to identify small molecule agonists of the TGF-beta/Smad signaling pathway (AID 1346859); conditions: SBE-bla HEK293T, TGF-beta/Smad beta-lactamase reporter, 5 h; series mostly up to 76.8 µM; activation: at the top concentration
Summary of the method: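 Reporter line: HEK 293T with stably integrated SBE-controlled beta-lactamase. Compound exposure lasts 5 hr at 37 C and 5% CO2; substrate loading follows for 2 hr at room temperature, with emission read at 460 and 530 nm.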
On the % scale 0 is the no-effect control and ±100 the full control effect.

With `O=c1[nH]c(=O)n([C@H]2CCCO2)cc1F` as the compound, how does the outcome read?
The outcome was “inactive”.

With `C=CCNC(N)=S` as the compound, how does the outcome read?
The outcome was “inactive”.

With `c1ccc2c(c1)ccc1ccccc12` as the compound, how does the outcome read?
The outcome was “inactive”.

For `CC(=O)OCC(=O)[C@@]12N=C(C)O[C@@H]1C[C@H]1[C@@H]3CCC4=CC(=O)C=C[C@]4(C)[C@H]3[C@@H](O)C[C@@]12C`, which outcome is on record?
Its outcome is “inactive”.

For `Cc1ccc2oc(=O)ccc2c1`, which outcome is on record?
Its outcome is “inactive”.

Which outcome does the source give for `CCC(O)OC(O)CC` (stereo not drawn) here?
Its outcome is “inactive”.

For `O=C(O)c1ccc(C(=O)O)cc1`, which outcome is on record?
The outcome was “inactive”.

With `CCCCCCCCCCCCc1ccccc1` as the compound, how does the outcome read?
The outcome was “inactive”.

Which outcome does the source give for `CCCCCC1=CCCC1=O` here?
The outcome was “inactive”.

For `CCCCC(CC)COC(=O)CCCCC(=O)OCC(CC)CCCC` (stereo not drawn), which outcome is on record?
Its outcome is “inactive”.

Which outcome does the source give for `CCCCCC(N)=O` here?
Its outcome is “inactive”.

For `CC(=O)c1ccccc1`, which outcome is on record?
The outcome was “inactive”.

For `CSCCC=O`, which outcome is on record?
Its outcome is “inactive”.

Which outcome does the source give for `Cc1ccc(N(C)C)cc1` here?
The outcome was “inactive”.

Which outcome does the source give for `CCCCCCCC(=O)OC` here?
Its outcome is “inactive”.

With `CCc1cccc(C)c1N` as the compound, how does the outcome read?
The outcome was “inactive”.

Which outcome does the source give for `OCC(CO)(CBr)CBr` here?
The outcome was “inactive”.

With `CC[C@H](C)C(=O)O[C@H]1C[C@@H](C)C=C2C=C[C@H](C)[C@H](CC[C@@H]3C[C@@H](O)CC(=O)O3)[C@H]21` as the compound, how does the outcome read?
The outcome was “inactive”.

With `CN(C)CCCN` as the compound, how does the outcome read?
Its outcome is “inactive”.

Which outcome does the source give for `O=S1(=O)CC=CC1` here?
Its outcome is “inactive”.

Which “activation” value does the source give for `CC(C)(C)[C@@H](O)[C@@H](Cc1ccc(Cl)cc1)n1cncn1` here?
The value was -16.1% (inactive).

For `C#CCN(C)Cc1ccccc1`, which outcome is on record?
The outcome was “inactive”.

For `C[Si](O[Si](C)(C)C)O[Si](C)(C)C`, which outcome is on record?
Its outcome is “inactive”.

With `Oc1cccc2ccccc12` as the compound, how does the outcome read?
The outcome was “inactive”.

With `CCCCCC/C(C=O)=C\c1ccccc1` as the compound, how does the outcome read?
Its outcome is “inactive”.

With `CCCCCCCCCCCCCCO` as the compound, how does the outcome read?
The outcome was “inactive”.

Which outcome does the source give for `Nc1cc([N+](=O)[O-])ccc1O` here?
The outcome was “inactive”.

With `O=C(O)c1cc(O)c(O)c(O)c1` as the compound, how does the outcome read?
The outcome was “inactive”.

Which outcome does the source give for `O=C(O)c1ccc2c(c1)C(=O)OC2=O` here?
The outcome was “inactive”.

Which “activation” value does the source give for `O=C(Oc1ccccc1)c1ccccc1` here?
Its value is 0.764% (inactive).

Which outcome does the source give for `OC[C@H]1O[C@@](CO)(O[C@H]2O[C@H](CO)[C@@H](O)[C@H](O)[C@H]2O)[C@@H](O)[C@@H]1O` here?
The outcome was “inactive”.

For `O=c1[nH]c(=O)n([C@H]2C[C@H](O)[C@@H](CO)O2)cc1Br`, which outcome is on record?
Its outcome is “inactive”.

With `CC(=O)CC(=O)Nc1ccccc1C` as the compound, how does the outcome read?
The outcome was “inactive”.

For `Fc1ccc(Br)cc1`, which outcome is on record?
Its outcome is “inactive”.

With `CC(c1cc2ccccc2s1)N(O)C(N)=O` (stereo not drawn) as the compound, how does the outcome read?
Its outcome is “inactive”.

Which outcome does the source give for `C=CCOC(=O)c1ccccc1C(=O)OCC=C` here?
Its outcome is “inactive”.

For `CC1CCC(C(C)C)C(O)C1` (stereo not drawn), which outcome is on record?
The outcome was “inactive”.

For `Cc1cccnc1`, which outcome is on record?
The outcome was “inactive”.
